Only some compounds are listed: those with a hit (about 3.6% of all), similar ones and a draw of the others.
Anthrax LF inh2: Bacillus anthracis LF protease inhibitors, primary screen, biochemical, multiplex microsphere, MLPCN library; multiplex microsphere protease cleavage assay; inhibition, % at 10 µM; hit rate 0.12% among 360,000
Target sequence (P15917 whole entry, looked up): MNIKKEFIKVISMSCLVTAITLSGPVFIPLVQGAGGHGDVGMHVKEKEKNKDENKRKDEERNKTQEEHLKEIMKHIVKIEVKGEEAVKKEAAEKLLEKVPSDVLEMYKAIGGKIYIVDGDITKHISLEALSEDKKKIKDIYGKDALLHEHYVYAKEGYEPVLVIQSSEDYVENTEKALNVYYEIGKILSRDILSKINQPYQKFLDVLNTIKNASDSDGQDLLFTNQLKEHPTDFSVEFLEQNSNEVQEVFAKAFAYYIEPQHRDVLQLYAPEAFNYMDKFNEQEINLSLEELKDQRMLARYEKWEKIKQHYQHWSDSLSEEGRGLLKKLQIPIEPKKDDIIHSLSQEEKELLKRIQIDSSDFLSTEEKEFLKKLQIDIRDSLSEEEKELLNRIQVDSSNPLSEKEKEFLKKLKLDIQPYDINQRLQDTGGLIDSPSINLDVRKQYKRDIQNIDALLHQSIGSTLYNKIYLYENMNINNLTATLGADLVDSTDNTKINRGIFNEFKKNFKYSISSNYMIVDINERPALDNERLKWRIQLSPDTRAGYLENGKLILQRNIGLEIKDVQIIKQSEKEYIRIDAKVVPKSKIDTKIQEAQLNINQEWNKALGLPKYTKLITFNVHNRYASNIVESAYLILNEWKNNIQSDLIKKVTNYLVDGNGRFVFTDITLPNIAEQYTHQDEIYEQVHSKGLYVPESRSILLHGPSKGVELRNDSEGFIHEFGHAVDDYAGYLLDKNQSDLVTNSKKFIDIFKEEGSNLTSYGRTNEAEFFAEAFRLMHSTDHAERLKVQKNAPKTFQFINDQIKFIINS
BoNT-A LC inh2: BoNT/A light chain protease inhibitors, primary screen, biochemical, flow cytometry, MLPCN library; Botulinum neurotoxin type A light chain protease (Clostridium botulinum A str. ATCC 3502); multiplex microsphere protease substrate cleavage; inhibition, % at 10 µM; hit rate 0.17% among 360,000; AID 588499, 2011
Bead autofluor: flagged as autofluorescent in microsphere protease counterscreen; AID 624483; compound autofluorescence counterscreen, microsphere flow cytometry; stronger effect = higher value; fluorescence intensity (concentration not given with the values); hit rate 3.1% among 360,000; in the data active = fluorescence intensity above about 16000; inconclusive = no clear call, values can overlap the other calls
3CLpro inhibitor: SARS-CoV 3CLpro protease inhibitors, primary screen, biochemical, quenched FRET. hit rate 0.14% among 290,000. inhibition, % at 6 µM. Replicase polyprotein 1ab (Severe acute respiratory syndrome coronavirus), P0C6X7. AID 1706, 2009. recombinant SARS-CoV 3CLpro, quenched FRET peptide cleavage; in the data active = inhibition above about 12%
BJeLR lethal: MLPCN primary cell-based screen for lethality selective to Ras in HRASV12 cells; AID 1554, 2009; inhibition, % (concentration not given with the values); hit rate 0.17% among 300,000; BJeLR (HRASV12) viability, CellTiter-Glo ATP luminescence, 48 h; in the data active = inhibition above about 50%; inconclusive = no clear call, values can overlap the other calls
BoNT F protease: BoNT/F light chain protease inhibitors, primary screen, biochemical, flow cytometry, MLPCN library; Botulinum neurotoxin type F light chain protease (Clostridium botulinum); hit rate 0.22% among 360,000; Multiplex microsphere protease cleavage assay; inhibition, % at 10 µM; in the data active = inhibition above about 35%, passing the limit was not always enough; inconclusive = no clear call, values can overlap the other calls
Numbers stand for hits; – = inactive; ? = inconclusive; · = no result given. Rule as the data show it, unless noted: active = inhibition above about 30%; inconclusive = no clear call, values can overlap the other calls; inactive = below that.

SMILES | Anthrax LF inh2 | BoNT-A LC inh2 | Bead autofluor | 3CLpro inhibitor | BJeLR lethal | BoNT F protease
CCn1c(CSc2nc3ccccc3s2)n[nH]c1=S | – | – | 20748 | – | – | –
CCCN(c1ccc(OCC)cc1)S(=O)(=O)c1ccc2c(c1)NC(=O)CO2 | – | – | – | – | – | –
COc1ccc(-c2cc3ccccc3[nH]2)cc1 | – | – | – | – | – | –
CCOC(=O)C1=C(C)N(c2ccc(C)cc2)C(=O)/C1=C\c1cccs1 | – | – | 16417 | – | – | –
Cc1ccc(CSc2nnc(-c3ccc(S(=O)(=O)N4CCCC4)cc3)o2)cc1 | – | – | 22758 | – | – | –
O=C(CCN=C1NS(=O)(=O)c2ccccc21)N1CCc2ccccc2C1 | – | – | – | – | – | –
O=C(O)CCCN1C(=O)/C(=C/c2ccncc2)SC1=S | – | – | – | – | – | –
C#CCOc1ccc(/C=C2/C(=O)N(c3cccc(C(=O)O)c3)N=C2C)cc1OC | – | – | – | – | – | 35
CC(=O)N(C)C1=C(N2CCOCC2)C(=O)c2ccccc2C1=O | – | – | 24878 | – | – | –
CCCCNC(=O)C1(C)CCCCN1C(=O)c1cc(C#N)cs1 (stereo unspecified) | – | – | – | · | · | –
CCn1ncc(C2=NOC(C(=O)N3CCC(C(N)=O)CC3)C2)c1C (stereo unspecified) | – | ? | 21518 | · | – | –
CS(=O)(=O)N(CC(=O)N1CCCC1)c1ccc2c(c1)OCCO2 | – | – | 21840 | – | – | –
Cc1ccc(S(=O)(=O)N(CC(=O)N2CCOCC2)C2CCCCC2)cc1 | – | ? | 23611 | – | – | –
CC(=O)Nc1cccc(-n2nnc(SCC(=O)Nc3ccc(F)c(Cl)c3)n2)c1 | – | – | 16932 | – | – | –
Cc1cc(N)n(Cc2cccs2)n1 | – | – | – | – | – | –
NC(=O)Cn1cc(C=C2C(=O)NC(=O)NC2=O)c2ccccc21 | – | – | – | – | – | –
O=C(O)C(c1ccccc1)C1CCCCC1O (stereo unspecified) | – | – | – | · | · | –
CCCCn1c(O)c(C=NCc2ccc3c(c2)OCO3)c(=O)[nH]c1=O | – | – | – | – | – | –
Cn1c(=O)c(=O)n(C)c2cc(S(=O)(=O)Nc3ccc4c(c3)OCCO4)ccc21 | – | ? | 22407 | – | – | –
O=C(Nc1cccc(Cl)c1Cl)C1CCN(C(=O)c2cccs2)CC1 | – | – | – | – | – | –
Cn1c(C(=O)N2CCN(c3nc4ccccc4s3)CC2)cc2sccc21 | – | – | 19151 | – | – | –
c1ccc(COc2ccc(CNCc3cccs3)cc2)cc1 | – | – | 20591 | – | – | –
N#C/C(=C/c1ccc(-c2ccccc2)o1)c1nc(-c2cccs2)cs1 | 34 | 48 | – | – | · | –
COc1cc(C(=O)N2CC(C)OC(C)C2)c([N+](=O)[O-])cc1OC (stereo unspecified) | – | – | 18981 | – | – | –
CCOC(=O)C1(C)CCCN(C(=O)c2ccc3c(c2)CCO3)C1 (stereo unspecified) | – | – | – | · | · | –
SMILES | Anthrax LF inh2 | BoNT-A LC inh2 | Bead autofluor | 3CLpro inhibitor | BJeLR lethal | BoNT F protease
COc1cccc(NC(=O)CN2C(=O)C3(OCCCO3)c3ccccc32)c1 | – | ? | 22688 | – | – | –
CCN1C(=O)c2c(C)nc3ccccc3c2C1=O | – | – | 20844 | – | – | –
CCc1ccccc1N(C(=O)c1ccco1)C(C(=O)NC1CCCC1)c1cccnc1 (stereo unspecified) | – | – | – | – | – | –
CC(OC(=O)c1ccccc1NCCO)C(=O)NCC(=O)Nc1ccc(F)c(F)c1F (stereo unspecified) | – | – | – | – | – | –
O=C(Nc1nccs1)c1ccc(-c2ccc(F)c(Cl)c2)o1 | – | – | – | – | – | –
O=C(c1cc([N+](=O)[O-])cc([N+](=O)[O-])c1)N(c1ccccn1)c1ccccn1 | – | – | – | – | – | –
O=C(CCN1C(=O)/C(=C/c2ccccc2)SC1=S)Nc1cccnc1 | – | – | – | – | – | –
COc1ccc(-c2oc3ncn4nc(COc5ccccc5)nc4c3c2-c2ccc(OC)cc2)cc1 | – | – | – | – | – | –
Cc1ccc(-c2noc(CN(C(=O)Cc3ccccc3)C(C)C)n2)cc1 | – | ? | 19931 | – | – | –
CCCCCC1NC(=O)NC1CCCCCC(=O)O (stereo unspecified) | – | – | 18045 | – | – | –
